Screening data as filed in PubChem BioAssay.
ATXN2 expr inh: reduces ATXN2 reporter expression in HEK-293 cells; AID 1745845; Potency, µM (top dose mostly 57 µM), usual class: inhibitors; HEK-293 ATXN2-luciferase reporter, luminescence, 24 h; 0.72% of 360,000 active; also: nearly all actives have a fitted effect of over 55% in size
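qHTS (up to 57 uM final) was run with 24 h compound exposure of reporter cells at 37 °C. Each well was multiplexed: SteadyGlo luminescence measured ATXN2-luciferase expression after a fluorogenic Gly-Phe-AFC viability readout (25 uM final).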
S2 tox: reduces viability in counter-screen for ATXN expression inhibitors. S2 cells (HEK-293 line with an ATXN2-luciferase reporter) viability, CellTiter-Fluor protease fluorescence, 24 h. Potency, µM (series often up to 56.7 µM), actives largely listed as cytotoxic. 0.49% of 400,000 active. AID 651635; also: nearly all actives have a fitted effect of over 40% in size
TGFb inhibitor: TGF-b pathway inhibition. HepG2 CAGA-GFP TGF-b/SMAD3 reporter, GFP fluorescence, 18 h; TGF-beta stimulated, 500 pg/mL final. Potency, µM (doses to about 46.1 µM), hits mostly inhibitors. 1.2% of 410,000 active. AID 588855; also: nearly all actives have a fitted effect of over 65% in size
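HEPG2 CAGA-GFP, 1000 cells/well; 2 h settle, 37 C; cpd via pin tool; TGF-b 500 pg/mL final; 18 h, 37 C; GFP imaging ex488/em500-530; %Activity normalised to -TGF-b and +DMSO controls; CRC fit, curve class.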
HepG2 tox: kills HepG2 cells in TGF-b inhibitor counter-screen | 0.76% of 410,000 active | Potency, µM (highest dose often 46.1 µM), most hits filed as cytotoxic | HepG2 CAGA-GFP viability, ATP luminescence, 18 h
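CellTiter-Glo luminescence gave cytotoxicity after 18 hours at 37 degrees C. The cells were HepG2 CAGA-GFP in 1% FBS DMEM, stimulated with 500 pg/mL TGF-beta after compound addition. %Activity was normalised to no-cell wells (complete cell-killing) and DMSO (no toxicity), and curves were fitted and classified.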
Of the large screens only hits and unclear results are named; the others gave an inactive call; ! = repeats disagree. Shown are actives, neighbours in structure and some others; about 2.3% of the full set was active somewhere. Calls follow the shape of the dose curve; as a rule, active = well fitted curve in the direction sought with a large enough effect; inconclusive = small, poorly fitted or top-dose-only effect, or another doubt; inactive = no such curve, though single readings can be large; an effect the other way counts as inactive or inconclusive.

COc1ccc(C2C(C(=O)Nc3ccccc3)=C(C)Nc3nc(-c4ccc(Cl)cc4)nn32)cc1 (stereo not drawn)	none
O=C(NCCc1ccccc1)c1ccc(CSc2nc3cccnc3n2Cc2ccccc2)cc1	TGFb inhibitor inconclusive
Cc1csc(C(C)N(C)C(=O)c2cnn(-c3nccc(-c4cc(C)sc4C)n3)c2C)n1 (stereo not drawn)	none (no result: ATXN2 expr inh, TGFb inhibitor, HepG2 tox)
CCCOc1ccc(NC(=O)C2CC(=O)N/C(=N/N=C(C)/C=C/c3ccc(N(C)C)cc3)S2)cc1 (stereo not drawn)	none
CSc1ccc(/C=C2\C=C(C(O)c3ccc(SC)cc3)c3ccccc32)cc1 (stereo not drawn)	none (no result: ATXN2 expr inh, S2 tox)
CC(C)(C)c1ccc(C(=O)NCCc2csc3nc(-c4ccccc4F)nn23)cc1	S2 tox inconclusive, TGFb inhibitor 18µM
COc1ccccc1C(=O)Oc1c(Sc2ccccc2)c(C)nn1-c1ccccc1	ATXN2 expr inh inconclusive, S2 tox 11µM, TGFb inhibitor inconclusive
CCn1c(O)c(N=NC(=S)NCC2CCCO2)c2ccccc21 (stereo not drawn)	TGFb inhibitor 10µM (no result: ATXN2 expr inh, S2 tox)
COC(=O)C1=C(C(=O)OC)[C@@H]2N(Cc3ccccc3)c3ccccc3[C@@]23C[C@@H](C(=O)OC)N(C(=O)c2ccc(Br)cc2)C3=N1	ATXN2 expr inh inconclusive, S2 tox inconclusive, TGFb inhibitor 10µM
N#Cc1ncc(Cl)c2ccccc12	HepG2 tox 16µM (no result: ATXN2 expr inh)
COc1cc(OC)c2c(c1)C(=O)OC2c1cc(OC)c(OC)cc1C (stereo not drawn)	none (no result: ATXN2 expr inh, S2 tox)
CCOC(=O)Cn1cc(C(=O)c2ccco2)c2ccccc21	ATXN2 expr inh 32µM, S2 tox inconclusive
CC(OCc1ccccc1)C(NC(=O)OC(C)(C)C)C(=O)NC1COC2CC(n3ccc(=O)[nH]c3=O)OC12 (stereo not drawn)	none (no result: ATXN2 expr inh, S2 tox)
Cc1ccc(OCC(=O)Oc2c(C)cccc2C)cc1	none
c1ccc(COc2ncnc3c2ncn3CCCN2CCN(Cc3cccc4ccccc34)CC2)cc1	ATXN2 expr inh 22µM, S2 tox inconclusive, TGFb inhibitor inconclusive
O=C1N(Cc2cccc(Cl)c2)C[C@@H]2C[C@@H](c3cccn3-c3cccnc3)N3CCC[C@@]123	ATXN2 expr inh inconclusive, S2 tox inconclusive, TGFb inhibitor 16µM
COc1ccccc1/C=C/C=N/n1c(C)nnc1C	S2 tox inconclusive, HepG2 tox 0.89µM
CCOc1ccc(CNC(=O)c2ccc(Sc3ccc(Cl)cc3)c(NC(C)=O)c2)cc1OC	S2 tox inconclusive, TGFb inhibitor 11µM!
COc1ccc(-c2nc(SCC(=O)Nc3ccc4c(c3)OCCO4)c(-c3ccccc3)[nH]2)cc1	S2 tox inconclusive, TGFb inhibitor inconclusive
COc1ccc([C@H]2CC(=O)C=C(c3cccc(Br)c3)C2)cc1	TGFb inhibitor inconclusive
CCC(C)Sc1cc(-c2nc3ccc(C)cn3c2NCc2ccccc2)ccc1OC (stereo not drawn)	ATXN2 expr inh 18µM, S2 tox 10µM, TGFb inhibitor 13µM
COc1ccc(-c2nc3sc(CCNC(=O)c4cc(Cl)ccc4OC)c(C)n3n2)cc1	ATXN2 expr inh inconclusive, S2 tox 25µM
COc1ccc(-c2nc3ccccn3c2NCc2ccc3c(c2)OCO3)cc1	none
CCn1cc([N+](=O)[O-])c(C(=O)N2N=C(c3ccc4ccccc4c3)CC2c2cc(Br)ccc2O)n1 (stereo not drawn)	ATXN2 expr inh inconclusive, TGFb inhibitor 20µM
CCOC(=O)N1CCN([N+]([O-])=NOc2cc(ON=[N+]([O-])N3CCN(C(=O)OCC)CC3)c([N+](=O)[O-])cc2[N+](=O)[O-])CC1	none (no result: S2 tox, TGFb inhibitor, HepG2 tox)
COc1cccc(C(=O)N2c3nc(-c4ccco4)nn3C3(CCCCC3)[C@@H]3CCCC[C@@H]32)c1	none (no result: ATXN2 expr inh, S2 tox)
Cc1ccc2c(CSc3nncn3C)cc(=O)oc2c1C	HepG2 tox 10µM
CC(C)OCCCN1C(=O)c2[nH]nc(-c3ccccc3O)c2C1c1ccc(OCc2ccccc2)cc1 (stereo not drawn)	TGFb inhibitor inconclusive (no result: ATXN2 expr inh, S2 tox)
CCCN1C(=O)C(=O)c2cc(C)ccc21	S2 tox inconclusive
CCCCNc1c(-c2ccc(OC)c(SC(C)CC)c2)nc2cc(C)ccn12 (stereo not drawn)	ATXN2 expr inh 25µM, S2 tox 32µM, TGFb inhibitor 11µM, HepG2 tox 11µM
O=C(COC(=O)c1ccccc1OCCOc1ccccc1)Nc1ccc(Br)cc1	none (no result: ATXN2 expr inh, S2 tox)
NC(CCc1ccccc1)c1csc(NC(=O)Nc2cccc(C(F)(F)F)c2)n1 (stereo not drawn)	ATXN2 expr inh inconclusive, TGFb inhibitor inconclusive, HepG2 tox 11µM (no result: S2 tox)
COc1ccc(CC(N)c2csc(NC(=O)Nc3cccc(C(F)(F)F)c3)n2)cc1 (stereo not drawn)	ATXN2 expr inh inconclusive, S2 tox inconclusive, TGFb inhibitor inconclusive
CCCCN1CCc2c1nc1ccc(Br)cc1c2N	ATXN2 expr inh inconclusive, TGFb inhibitor inconclusive, HepG2 tox 15.8µM (no result: S2 tox)
COc1ccccc1-c1ccnc(-n2ncc(C(=O)NCc3cccc(C)n3)c2C)n1	none (no result: ATXN2 expr inh, TGFb inhibitor, HepG2 tox)
COC(=O)c1ccc2nc(-c3ccco3)c(Cc3ccccc3)n2c1	TGFb inhibitor 11µM
O=[N+]([O-])c1cc(S(=O)(=O)C(F)(F)F)ccc1Sc1nc2ccccc2s1	ATXN2 expr inh inconclusive, S2 tox inconclusive, TGFb inhibitor inconclusive, HepG2 tox 18µM
Cc1ccccc1C(=O)/C(C#N)=N/Nc1c(C)n(C)n(-c2ccccc2)c1=O	ATXN2 expr inh 7.1µM, S2 tox inconclusive, TGFb inhibitor inconclusive
Fc1ccc(NC(=S)NNc2ncc(C(F)(F)F)cc2Cl)c(F)c1	ATXN2 expr inh 14µM, TGFb inhibitor inconclusive
COc1cc2c(cc1OC)C(C)N(C(=O)Nc1cc(C)cc(C)c1)CC2 (stereo not drawn)	S2 tox inconclusive (no result: ATXN2 expr inh)
NS(=O)(=O)c1ccc(NC(=O)c2cnn3c2NC(=C2CC2)C=C3C(F)F)cc1	none (no result: ATXN2 expr inh, S2 tox)
CC(/C=C/c1ccc(N(C)C)cc1)=N\N=C1\NC(=O)CC(C(=O)Nc2ccccc2)S1 (stereo not drawn)	TGFb inhibitor 16µM
CCCS(=O)(=O)NCc1c(C)ncc2c1CCN(C(=O)c1cccc(C(F)(F)F)c1)C2	none (no result: ATXN2 expr inh, TGFb inhibitor, HepG2 tox)
COc1cc(C2c3c(-c4ccccc4O)n[nH]c3C(=O)N2CCO)ccc1OCc1ccccc1 (stereo not drawn)	none (no result: ATXN2 expr inh, S2 tox)
Cc1ccc(-c2nc(N/N=C/c3cccnc3)c3ccccc3n2)cc1	TGFb inhibitor inconclusive, HepG2 tox 14µM
N[C@H](C(=O)O)[C@@H](O)c1ccc(O)c(O)c1	none (no result: TGFb inhibitor, HepG2 tox)
CCN(CC)/[N+]([O-])=N/Oc1cc(O/N=[N+](\[O-])N(C)C)c([N+](=O)[O-])cc1[N+](=O)[O-]	TGFb inhibitor 6.3µM, HepG2 tox 10µM (no result: ATXN2 expr inh, S2 tox)
O=C(CSc1nc(-c2ccccc2)[nH]c1-c1ccccc1)Nc1ccc2c(c1)OCO2	ATXN2 expr inh 20µM, S2 tox inconclusive, TGFb inhibitor 11.2µM
CCCCn1c(NCc2ccncc2)nc2ccccc21	none
Cc1nn2c(-c3ccccc3)nnc2c2ccccc12	TGFb inhibitor inconclusive
CCOc1ccc(-c2nc(SCC(=O)Nc3ccc4c(c3)OCCO4)c(-c3ccc(F)cc3)[nH]2)cc1	TGFb inhibitor inconclusive, HepG2 tox 12.6µM
CCCCN(CC)C(=O)CSc1nc2n[nH]c(C)c2c(=N)n1-c1ccc(CC)cc1	TGFb inhibitor 1.4µM (no result: ATXN2 expr inh, S2 tox)
COc1ccc(C(=O)NCC2Cc3cccc(-c4ccc(S(C)(=O)=O)cc4)c3O2)c(OC)n1 (stereo not drawn)	none (no result: ATXN2 expr inh, TGFb inhibitor, HepG2 tox)
CCC(C)Sc1cc(-c2nc3ccccn3c2NC2CCCCC2)ccc1OC (stereo not drawn)	ATXN2 expr inh inconclusive, S2 tox 32µM, TGFb inhibitor inconclusive
Cc1cccc2c(=O)cc(CSc3ccccc3NC(=O)c3cccc(Br)c3)[nH]c12	S2 tox 17.8µM
